# Test results taken from ChEMBL document CHEMBL2218924, “A broad activity screen in support of a chemogenomic map for kinase signalling research and drug discovery” (Biochem J, 2013).
# Legend:
# [1] = target: Aurora kinase B (Homo sapiens) (UniProt Q96GD4); settings: at 10 µM
# [2] = target: Aurora kinase B (Homo sapiens) (UniProt Q96GD4); settings: at 1 µM
# [3] = target: T1, Mitogen-activated protein kinase kinase kinase 5 (Homo sapiens) (UniProt Q99683); settings: at 10 µM
# T1 sequence (whole entry): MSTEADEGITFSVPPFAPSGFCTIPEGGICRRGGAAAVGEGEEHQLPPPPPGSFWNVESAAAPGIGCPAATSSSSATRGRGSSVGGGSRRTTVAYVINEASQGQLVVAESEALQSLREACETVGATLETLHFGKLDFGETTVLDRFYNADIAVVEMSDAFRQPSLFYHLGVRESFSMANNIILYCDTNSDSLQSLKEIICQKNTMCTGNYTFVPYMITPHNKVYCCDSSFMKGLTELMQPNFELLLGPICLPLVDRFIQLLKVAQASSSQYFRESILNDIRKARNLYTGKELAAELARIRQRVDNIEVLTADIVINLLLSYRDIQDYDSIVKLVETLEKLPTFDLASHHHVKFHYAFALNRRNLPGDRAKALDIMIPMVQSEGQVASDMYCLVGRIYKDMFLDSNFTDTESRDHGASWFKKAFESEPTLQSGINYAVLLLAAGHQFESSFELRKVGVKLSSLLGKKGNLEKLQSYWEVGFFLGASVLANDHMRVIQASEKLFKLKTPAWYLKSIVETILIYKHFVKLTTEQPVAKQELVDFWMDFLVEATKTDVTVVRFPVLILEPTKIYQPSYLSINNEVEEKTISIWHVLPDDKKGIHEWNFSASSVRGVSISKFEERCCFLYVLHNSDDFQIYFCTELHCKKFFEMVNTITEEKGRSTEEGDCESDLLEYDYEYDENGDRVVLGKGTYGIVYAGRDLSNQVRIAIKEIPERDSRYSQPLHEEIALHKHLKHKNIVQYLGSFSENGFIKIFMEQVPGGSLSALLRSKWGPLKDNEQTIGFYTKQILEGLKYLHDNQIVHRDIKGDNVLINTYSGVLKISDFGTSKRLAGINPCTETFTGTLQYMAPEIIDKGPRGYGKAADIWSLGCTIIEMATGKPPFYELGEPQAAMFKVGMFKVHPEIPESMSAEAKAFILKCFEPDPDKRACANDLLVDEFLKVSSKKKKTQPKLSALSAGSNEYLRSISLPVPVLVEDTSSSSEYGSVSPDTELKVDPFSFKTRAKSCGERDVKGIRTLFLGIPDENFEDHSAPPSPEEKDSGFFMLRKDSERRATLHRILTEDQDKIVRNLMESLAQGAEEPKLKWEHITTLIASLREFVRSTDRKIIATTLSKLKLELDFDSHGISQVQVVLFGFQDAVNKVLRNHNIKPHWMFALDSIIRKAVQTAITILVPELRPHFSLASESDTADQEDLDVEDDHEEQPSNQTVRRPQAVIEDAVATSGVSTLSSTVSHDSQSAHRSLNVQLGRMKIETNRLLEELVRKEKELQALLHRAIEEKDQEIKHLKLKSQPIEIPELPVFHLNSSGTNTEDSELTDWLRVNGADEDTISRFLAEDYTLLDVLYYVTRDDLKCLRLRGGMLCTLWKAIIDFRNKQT
# [4] = target: Tyrosine-protein kinase ABL2 (Homo sapiens) (UniProt P42684); settings: at 1 µM
# [5] = target: T2, Aurora kinase A (Homo sapiens) (UniProt O14965); settings: at 1 µM
# T2 sequence (whole entry): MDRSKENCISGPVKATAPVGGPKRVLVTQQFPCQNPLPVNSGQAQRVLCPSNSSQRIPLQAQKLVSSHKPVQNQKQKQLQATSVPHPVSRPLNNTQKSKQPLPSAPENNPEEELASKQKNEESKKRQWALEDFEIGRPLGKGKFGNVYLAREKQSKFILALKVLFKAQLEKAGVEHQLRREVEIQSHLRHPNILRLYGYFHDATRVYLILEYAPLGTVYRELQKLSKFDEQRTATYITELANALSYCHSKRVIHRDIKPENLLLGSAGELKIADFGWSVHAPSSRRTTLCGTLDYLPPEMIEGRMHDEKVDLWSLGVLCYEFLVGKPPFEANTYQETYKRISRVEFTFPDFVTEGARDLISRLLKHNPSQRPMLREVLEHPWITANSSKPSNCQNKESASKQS
# [6] = target: T2, Aurora kinase A (Homo sapiens); settings: at 10 µM
# [7] = target: Tyrosine-protein kinase ABL2 (Homo sapiens) (UniProt P42684); settings: at 10 µM
# [8] = target: Tyrosine-protein kinase ABL1 (Homo sapiens) (UniProt P00519); settings: at 1 µM
# [9] = target: Tyrosine-protein kinase ABL1 (Homo sapiens) (UniProt P00519); settings: at 10 µM
# Sequence of Tyrosine-protein kinase ABL1 (Homo sapiens) (P00519 whole entry): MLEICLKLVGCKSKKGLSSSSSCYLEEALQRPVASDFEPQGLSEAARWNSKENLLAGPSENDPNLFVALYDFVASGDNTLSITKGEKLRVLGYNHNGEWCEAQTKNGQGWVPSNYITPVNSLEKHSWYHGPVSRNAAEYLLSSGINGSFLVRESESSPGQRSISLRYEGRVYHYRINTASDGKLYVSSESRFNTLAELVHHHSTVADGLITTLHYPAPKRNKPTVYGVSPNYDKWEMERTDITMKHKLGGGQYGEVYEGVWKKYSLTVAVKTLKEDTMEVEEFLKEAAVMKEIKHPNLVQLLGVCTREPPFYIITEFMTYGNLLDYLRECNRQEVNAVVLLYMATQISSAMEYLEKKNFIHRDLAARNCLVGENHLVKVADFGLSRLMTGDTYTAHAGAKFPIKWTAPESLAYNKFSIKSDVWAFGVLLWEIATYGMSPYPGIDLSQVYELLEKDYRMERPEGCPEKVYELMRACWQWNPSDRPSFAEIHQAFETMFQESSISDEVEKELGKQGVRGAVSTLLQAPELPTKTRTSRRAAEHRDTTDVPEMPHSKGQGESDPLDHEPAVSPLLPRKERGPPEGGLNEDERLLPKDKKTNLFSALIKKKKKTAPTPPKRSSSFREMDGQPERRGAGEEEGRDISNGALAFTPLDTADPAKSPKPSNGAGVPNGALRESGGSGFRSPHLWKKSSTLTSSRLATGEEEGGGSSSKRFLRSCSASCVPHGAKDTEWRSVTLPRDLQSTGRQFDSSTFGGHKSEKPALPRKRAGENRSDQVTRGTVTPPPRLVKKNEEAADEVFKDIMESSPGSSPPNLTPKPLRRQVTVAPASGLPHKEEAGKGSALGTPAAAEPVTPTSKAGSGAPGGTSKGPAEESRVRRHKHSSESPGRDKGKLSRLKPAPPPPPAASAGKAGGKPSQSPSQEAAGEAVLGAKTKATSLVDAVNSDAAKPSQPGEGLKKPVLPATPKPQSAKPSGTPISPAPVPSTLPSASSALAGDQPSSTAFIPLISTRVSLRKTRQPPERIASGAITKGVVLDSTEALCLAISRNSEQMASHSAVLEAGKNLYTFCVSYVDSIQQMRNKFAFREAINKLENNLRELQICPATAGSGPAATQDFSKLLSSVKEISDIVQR
# Sequence of Tyrosine-protein kinase ABL2 (Homo sapiens) (P42684 whole entry): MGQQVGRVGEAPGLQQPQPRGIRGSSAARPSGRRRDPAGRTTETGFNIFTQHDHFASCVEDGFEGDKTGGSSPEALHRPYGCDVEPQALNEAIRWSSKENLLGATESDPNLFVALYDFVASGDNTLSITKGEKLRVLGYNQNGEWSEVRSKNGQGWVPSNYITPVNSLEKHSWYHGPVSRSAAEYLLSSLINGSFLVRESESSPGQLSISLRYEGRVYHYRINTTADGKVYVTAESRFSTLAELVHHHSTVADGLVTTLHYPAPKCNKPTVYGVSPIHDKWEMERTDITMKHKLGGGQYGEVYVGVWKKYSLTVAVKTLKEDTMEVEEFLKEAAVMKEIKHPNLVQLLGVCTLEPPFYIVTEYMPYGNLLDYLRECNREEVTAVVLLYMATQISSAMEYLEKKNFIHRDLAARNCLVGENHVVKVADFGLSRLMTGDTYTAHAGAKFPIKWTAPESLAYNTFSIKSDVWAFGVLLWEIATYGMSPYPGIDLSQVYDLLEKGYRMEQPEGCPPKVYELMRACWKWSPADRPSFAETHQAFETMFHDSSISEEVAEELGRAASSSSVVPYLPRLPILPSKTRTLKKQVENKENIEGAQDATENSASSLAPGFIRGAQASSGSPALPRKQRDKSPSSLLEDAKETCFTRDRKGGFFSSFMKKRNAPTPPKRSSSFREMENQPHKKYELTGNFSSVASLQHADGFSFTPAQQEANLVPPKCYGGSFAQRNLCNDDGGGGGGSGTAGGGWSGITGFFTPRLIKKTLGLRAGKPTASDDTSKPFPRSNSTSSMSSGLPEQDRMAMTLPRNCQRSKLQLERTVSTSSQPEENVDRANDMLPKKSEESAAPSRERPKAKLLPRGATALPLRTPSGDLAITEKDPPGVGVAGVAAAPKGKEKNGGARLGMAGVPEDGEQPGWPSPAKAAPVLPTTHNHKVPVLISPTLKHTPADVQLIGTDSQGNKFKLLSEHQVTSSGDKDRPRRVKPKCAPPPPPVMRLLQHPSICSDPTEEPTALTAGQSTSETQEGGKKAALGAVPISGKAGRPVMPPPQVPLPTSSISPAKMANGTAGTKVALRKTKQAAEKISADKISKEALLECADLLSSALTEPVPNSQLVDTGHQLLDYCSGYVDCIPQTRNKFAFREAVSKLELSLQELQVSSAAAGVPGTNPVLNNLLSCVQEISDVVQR
# Sequence of Aurora kinase B (Homo sapiens) (Q96GD4 whole entry): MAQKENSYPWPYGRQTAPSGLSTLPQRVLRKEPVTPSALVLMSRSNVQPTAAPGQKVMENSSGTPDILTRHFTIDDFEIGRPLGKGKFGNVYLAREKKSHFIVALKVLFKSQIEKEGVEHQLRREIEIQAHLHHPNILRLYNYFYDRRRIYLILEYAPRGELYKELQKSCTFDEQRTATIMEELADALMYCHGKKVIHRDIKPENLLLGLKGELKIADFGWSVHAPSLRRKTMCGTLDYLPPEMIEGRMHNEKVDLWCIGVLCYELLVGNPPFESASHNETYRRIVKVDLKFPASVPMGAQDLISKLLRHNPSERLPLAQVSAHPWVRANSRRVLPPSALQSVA
structure (smiles),measurement,setting,value
CC(C)N(CCC(=O)c1ccc2ccccc2c1)Cc1ccccc1,residual activity,[1],83%
O=S(=O)(NCCNC/C=C/c1ccc(Br)cc1)c1cccc2cnccc12,residual activity,[2],43%
same,residual activity,[1],8%
O=C(Nc1nc2ccccc2n1CCN1CCOCC1)c1cccc([N+](=O)[O-])c1,residual activity,[3],110%
same,residual activity,[4],100%
same,residual activity,[5],101%
same,residual activity,[6],103%
same,residual activity,[2],100%
same,residual activity,[1],40%
Nc1nc(Nc2ccc(S(N)(=O)=O)cc2)nn1C(=O)c1c(F)cccc1F,residual activity,[3],46%
same,residual activity,[4],34%
same,residual activity,[7],8%
O=C(CCCc1ccc(-c2ccccc2F)cc1)Nc1ccc(O)cc1,residual activity,[3],105%
same,residual activity,[8],110%
same,residual activity,[4],105%
same,residual activity,[7],86%
same,residual activity,[5],130%
same,residual activity,[6],102%
same,residual activity,[2],107%
same,residual activity,[1],91%
CN(C)S(=O)(=O)c1ccc2c(c1)/C(=C/c1cc3c([nH]1)CCCC3)C(=O)N2,residual activity,[8],77%
same,residual activity,[9],72%
same,residual activity,[4],114%
same,residual activity,[7],75%
same,residual activity,[5],36%
same,residual activity,[6],13%
same,residual activity,[2],-1%
same,residual activity,[1],1%
Nc1nccc(-c2c(-c3ccc(F)cc3)ncn2C2CCNCC2)n1,residual activity,[7],65%
same,residual activity,[1],72%
Fc1ccc(-c2nc3n(c2-c2ccncc2)CCS3)cc1,residual activity,[3],83%
same,residual activity,[4],96%
same,residual activity,[7],77%
CN([C@@H](Cc1ccc(OS(=O)(=O)c2cccc3cnccc23)cc1)C(=O)N1CCN(c2ccccc2)CC1)S(=O)(=O)c1cccc2cnccc12,residual activity,[9],86%
